Measurements from ChEMBL document CHEMBL4513146, “CO-ADD screening of Karazin Kharkiv National University (Ukraine) compounds”.
Results with a measured potency or affinity are listed apart.

Columns and labels:
[1] = tested on: Staphylococcus aureus; conditions: Concentration 32 ug.mL-1;; ASSAY_TEST Inhibition of Bacterial Growth; detection method Absorption (OD600); MEDIA CAMHB; plate type 384well; NBS; CORNING #3640; time 18 hr
[2] = tested on: Escherichia coli; conditions: Concentration 32 ug.mL-1;; ASSAY_TEST Inhibition of Bacterial Growth; detection method Absorption (OD600); MEDIA CAMHB; plate type 384well; NBS; CORNING #3640; time 18 hr

Structure (SMILES) | Inhibition [1] | Inhibition [2]
O=C(CSc1nnc2c(=O)n(-c3cccc(F)c3)ccn12)NCCc1ccccc1 | -2.66% | -10.98%
CC(=O)c1ccc(NC(=O)Cn2nc3ccc(-c4ccc(C)cc4)nn3c2=O)cc1 | 10.69% | -3.43%
CCCCc1ccc(NC(=O)Cn2nc3c(N4CCSCC4)nc4ccccc4n3c2=O)cc1 | 10.09% | 1.07%
CCCn1c(=O)c2sccc2n2c(=O)n(CC(=O)c3cc(C)ccc3C)nc12 | 7.83% | 0.58%
Cc1ccc(C)c(NC(=O)Cn2nc3c(Sc4ccccc4)nccn3c2=O)c1 | 6.23% | -5.56%
Cc1cccc(CN(c2ccccc2)S(=O)(=O)c2cccn3c(C)nnc23)c1 | 5.16% | -11.12%
CCOc1ccc(NC(=O)Cn2nc3ccc(-c4ccc(C)c(C)c4)nn3c2=O)cc1 | 3.86% | -6.73%
O=C(Cn1nc2ccc(-c3ccccc3)nn2c1=O)Nc1ccc(F)cc1 | 1.63% | -4.86%
Cc1ccc(CN(c2ccccc2)S(=O)(=O)c2ccc3nncn3c2)cc1 | 12.66% | -4.44%
Cc1ccc(-n2ccn3c(SCC#N)nnc3c2=O)cc1C | 11.84% | -4.03%
O=C(CSc1nnc2c(=O)n(-c3ccc(Br)cc3)ccn12)Nc1cc(F)ccc1F | 11.71% | -2.54%
COc1ccc(CN(c2ccc(F)cc2)S(=O)(=O)c2cccn3cnnc23)cc1F | 11.25% | -4.31%
